Out of some 310,000 compounds screened, about 2,200 (0.71%) showed an effect of 50% or more. The effect is printed as a negative number. This is one part of a sample in which strong results are shown more often than they occur.
The compounds below were run against human ether-à-go-go-related gene (hERG) potassium channel (human, UniProt Q12809) (assay: primary screen, population patch clamp on CHO cells stably expressing hERG; higher = less effect of the substance).
Sequence of human ether-à-go-go-related gene (hERG) potassium channel (Q12809 whole entry, looked up): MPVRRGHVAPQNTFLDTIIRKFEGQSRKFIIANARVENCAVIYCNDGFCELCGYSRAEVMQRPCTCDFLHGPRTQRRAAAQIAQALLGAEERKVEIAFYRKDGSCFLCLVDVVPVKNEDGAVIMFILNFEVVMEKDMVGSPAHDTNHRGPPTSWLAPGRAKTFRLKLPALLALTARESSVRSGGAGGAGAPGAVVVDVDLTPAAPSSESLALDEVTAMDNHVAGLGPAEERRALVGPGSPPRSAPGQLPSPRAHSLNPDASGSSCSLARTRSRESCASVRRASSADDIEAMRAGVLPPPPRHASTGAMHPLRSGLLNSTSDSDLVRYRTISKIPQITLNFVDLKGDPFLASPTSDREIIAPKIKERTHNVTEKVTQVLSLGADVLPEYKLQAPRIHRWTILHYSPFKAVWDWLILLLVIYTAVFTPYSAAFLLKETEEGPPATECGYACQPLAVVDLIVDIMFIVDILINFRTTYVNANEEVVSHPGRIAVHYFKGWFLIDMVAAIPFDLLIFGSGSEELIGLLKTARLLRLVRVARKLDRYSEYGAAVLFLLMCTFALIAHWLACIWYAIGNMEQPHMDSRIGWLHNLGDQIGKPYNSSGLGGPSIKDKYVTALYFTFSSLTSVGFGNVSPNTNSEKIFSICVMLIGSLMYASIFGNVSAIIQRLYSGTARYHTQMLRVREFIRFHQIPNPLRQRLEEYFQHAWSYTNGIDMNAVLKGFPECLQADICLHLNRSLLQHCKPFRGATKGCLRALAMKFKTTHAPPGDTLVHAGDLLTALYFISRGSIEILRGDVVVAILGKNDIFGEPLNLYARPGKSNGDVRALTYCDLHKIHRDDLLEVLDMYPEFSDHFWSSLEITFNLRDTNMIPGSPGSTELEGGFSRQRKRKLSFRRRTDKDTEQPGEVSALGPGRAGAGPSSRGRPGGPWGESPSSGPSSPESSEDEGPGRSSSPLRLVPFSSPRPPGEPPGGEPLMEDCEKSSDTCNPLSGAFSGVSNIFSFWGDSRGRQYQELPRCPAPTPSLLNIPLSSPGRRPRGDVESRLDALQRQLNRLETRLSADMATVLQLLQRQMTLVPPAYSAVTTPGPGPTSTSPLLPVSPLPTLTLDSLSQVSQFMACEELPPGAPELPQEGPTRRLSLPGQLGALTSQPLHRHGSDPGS

Structure (SMILES)	hERG current change (%, negative = inhibition) at 1uM
O=S(=O)(c1ccc(=S)[nH]c1)N1CCCCC1	16.8%
CC1=NNC(=O)C1CCC(=O)N/N=C/c1ccc(Cl)cc1Cl (stereo not drawn)	12.6%
C/C(=N\NC(=O)C1(C)CC1(Br)Br)c1cccc(NC(=O)c2ccc(C)o2)c1 (stereo not drawn)	11.8%
O=C(O)c1nn(-c2cccc(C(F)(F)F)c2)ccc1=O	15.1%
O=C(c1ccc(F)cc1)C1CCN(C(=O)c2ccc(F)cc2)CC1	2.31%
CCOc1ccc(NC(=O)N(CCC(C)C)C2CCN(C(C)=O)CC2)cc1	7.21%
Cc1cccc(N2CCN(C(=O)c3ccc4nc(N5CCCCC5)sc4c3)CC2)c1C	8.76%
Cc1ccc2nc3c(c(Nc4ccc5c(c4)OCCO5)c2c1)CCC3.Cl	-5.67%
COC(=O)c1sc(C(C)(C)C)cc1CS(=O)(=O)c1ccc(Cl)cc1	23.7%
CN(C)C(C)(C)C#CCC(c1ccccc1)c1ccccc1.Cl	5.49%
Cc1ccc(C(=O)N/C(=C\c2cccs2)C(=O)N2CCOCC2)cc1C	1.26%
CC(C)CCC(CCNCc1ccccn1)c1ccc2c(c1)OCO2.Cl (stereo not drawn)	-79.1%
Cn1c(=O)[nH]c(=O)c2c1nc(SCCO)n2CCCc1ccccc1	5.4%
CC(NC(=O)c1ccccc1)c1nc2ccccc2n1Cc1ccc(C#N)cc1 (stereo not drawn)	-35.6%
O=Nc1c(O)[nH]c2ccc(Cl)cc12	4.46%
O=C(CN1CCN(c2ccc([N+](=O)[O-])cc2)CC1)c1ccccc1	-9.94%
CC1CC(C)CN(CCOc2ccc(Br)cc2)C1.O=C(O)C(=O)O (stereo not drawn)	-12.4%
Cn1cc(CNCc2ccc(-n3cccn3)cc2)c(-c2ccccc2F)n1	-35.4%
CCC(C)[C@H](NC(=O)C1CC(=O)N(c2ccc3c(c2)OCO3)C1)C(=O)NC1CCCCC1 (stereo partly drawn)	29.5%
CCN(CC)CCN(Cc1cc2ccc(C)cc2[nH]c1=O)C(=O)NC1CCCCC1	-23.9%
O=C(O)CCCN1C(=O)NC2NC(=O)NC21 (stereo not drawn)	10.2%
O=C(CN1CCCC1)Nc1ccccc1Sc1ccc(Cl)cc1	-0.77%

Structure (SMILES)	hERG current change (%, negative = inhibition) at 1uM
Cc1ccc(C(=O)C[n+]2cccc3ccccc32)cc1.[Br-]	7.24%
Cl.OC(COCc1ccc2c(c1)OCO2)CN1CCN(Cc2ccccc2)CC1 (stereo not drawn)	-8.65%
c1cncc(-c2nc3ccccn3c2Nc2ccc3c(c2)OCCO3)c1	4.02%
C=C(C)CNC(=O)c1ccc(OC2CCN(S(=O)(=O)N(C)C)CC2)cc1	13.2%
Nc1ccccc1-[n+]1c(-c2ccccc2)cc(-c2ccccc2)cc1-c1ccccc1.[O-][Cl+3]([O-])([O-])[O-]	0.0928%
CC(Oc1ccc(Cl)cc1)C(=O)OCC(=O)Nc1ncc(Cl)cc1Cl (stereo not drawn)	3.29%
O=C(O)CSc1nnc(SCc2cccc3ccccc23)s1	6.81%
Cl.O=S(=O)(c1ccc2ccccc2c1)N(CC(O)CN1CCOCC1)c1ccccc1 (stereo not drawn)	-21.2%
COCCCn1c(=O)/c(=C\c2ccccc2OC(F)F)s/c1=C(/C#N)C(=O)N1CCOCC1	9.19%
Cc1ccc(C(O)CN2C3=NCCN3c3ccccc32)cc1.Cl (stereo not drawn)	-40.9%
Cc1ccc(C(=O)N/C(=C\c2ccccc2)C(=O)NCc2ccncc2)cc1	-77.1%
Cc1c(CC(=O)O)c(=O)oc2c(C)c3occ(-c4ccccc4)c3cc12	19.9%
CCOC(=O)C1(CCOc2ccccc2)CCN(Cc2cc(OC)c(O)c(OC)c2)CC1	-66.6%
CCN(CC)CCNC(C(=O)Nc1cc(C(F)(F)F)ccc1Cl)c1ccccc1 (stereo not drawn)	-85.3%
CCC1CCCCN1CCCNC(=O)c1ccc2c(c1)N(Cc1ccc(F)cc1)C(=O)c1ccccc1S2=O (stereo not drawn)	-13.7%
c1ccc(CCCCN2C(Nc3ccccc3)=NC[C@@H]2Cc2ccccc2)cc1	-39.7%
CCC(=O)N1CCN(c2ccc(NC(=O)COc3ccc(CC)cc3)cc2)CC1	10.9%
N=c1c2c(-c3ccccc3)c(-c3ccccc3)oc2ncn1Cc1ccco1	9.94%
CN(Cc1ccc(-n2cccn2)cc1)Cc1cn(C)nc1-c1ccccc1F	-63.5%
O=C1OCCC1Sc1nc2ccccc2c(=O)n1Cc1ccc(F)cc1 (stereo not drawn)	-37.5%
COC(=O)c1cc(NC(=O)CN2CCC(C(N)=O)(N3CCCCC3)CC2)cc(C(=O)OC)c1	5.65%
O=C(CN(C(=O)c1csnn1)c1ccc(F)cc1)NCc1ccc(F)cc1	3.44%

Structure (SMILES)	hERG current change (%, negative = inhibition) at 1uM
Cc1cc(OCCCCOc2ccc(S(N)(=O)=O)c(C)c2)ccc1S(N)(=O)=O	12.7%
CCC1C(=O)CC(c2ccc([N+](=O)[O-])cc2)NC1c1ccc([N+](=O)[O-])cc1 (stereo not drawn)	-69.7%
O=C(O)COc1ccccc1	14.1%
CCN(CC)CCn1c(=N)n(CC(O)c2ccco2)c2ccccc21.Cl (stereo not drawn)	-54.6%
CCCCn1c(CCCNC(=O)CC)nc2ccccc21	-3.85%
CC(C)CCNC(=O)c1c(N)n(Cc2ccc3c(c2)OCO3)c2nc3ccccc3nc12	11.9%
CSCCC(NC(=O)c1ccccc1)C(=O)NC1CCCC1 (stereo not drawn)	4.81%
CCC(=O)Nc1ccc(NC(=S)NC(=O)/C=C/c2ccco2)cc1	6%
Cc1cccn2c(=O)nc(SCC(=O)N3CCC(C)CC3)nc12	2.05%
CCc1cccc(NC(=O)C2CCCN(S(=O)(=O)c3ccc4[nH]c(=O)ccc4c3)C2)c1 (stereo not drawn)	-0.861%
C=CCn1c(O)c(C(CC)=NCc2ccco2)c(=O)[nH]c1=O	2.16%
O=C(CCc1ccc(S(=O)(=O)NCCc2ccccc2)cc1)NCc1ccco1	6%
O=c1[nH]c(=O)n(Cc2ccco2)c2c1C(C(F)(F)F)(C(F)(F)F)N=C(Cc1ccccc1)N2	6.17%
Cc1sc2nc(CSc3ccccc3)nc(NCCN(C)C)c2c1C	-50.1%
O=C(C/C(=N\NC(=O)c1ccccc1Br)C(F)(F)F)c1cccs1	3.65%
CCc1c(C)c2c(C)[nH]nc2oc1=O	10.5%
CN1CCN(c2ccc([N+](=O)[O-])cc2C(=O)c2ccc(Cl)cc2)CC1	-24.3%
Cl.N=c1n(CCN2CCCCC2)c2ccccc2n1CC(O)c1cccc(Br)c1 (stereo not drawn)	-41.7%
O=C(CCOc1ccccc1)Nc1ccnn1C1CCN(Cc2ccccc2)CC1	2%
COc1ccc(NC(C)=[N+](C)CCNS(=O)(=O)c2ccc(Cl)cc2)cc1.[I-]	-59.5%
CCOC(=O)c1ccc2c(c1)n(CC)c(/C=C/N(C)c1ccccc1)[n+]2CC.[I-]	-66.2%
CC(C)C(=O)N1CCN(c2ccccc2NC(=O)Cc2ccc(Cl)cc2)CC1	-38.9%

Structure (SMILES)	hERG current change (%, negative = inhibition) at 1uM
Cc1ccn2c(=O)nc(SCC(=O)N3CCCCCC3)nc2c1	19.6%
Cc1ccc(NC(=O)N2CCCCCC2)cc1	0.321%
Cc1ccc(-c2nn3nnnc3c3ccccc23)cc1	12.9%
COc1ccc(N(C(=O)c2cnsn2)C(C(=O)NC2CCCCC2)c2ccncc2)cc1 (stereo not drawn)	7.11%
CCOc1ccccc1NC(=S)N(CCCN1CCOCC1)Cc1cn(C)c2ccccc12	5.62%
COc1cc(C)c(CN2CCN(CC(=O)Nc3ccccc3C(=O)NC3CC3)CC2)cc1OC	-87.6%
CCOC(=O)c1[nH]c2ccc(OCC)cc2c1NC(=O)CN1CCN(c2ccccc2)CC1	15.9%
Cc1ccccc1C(=O)NC1CCN(C(=O)N2CCOCC2)CC1	12.6%
NCCCC[C@H]1CN=C(N)N1CCc1cccc2ccccc12	9.97%
CC(Oc1ccc(Br)cc1)C(=O)NC1CCN(Cc2ccccc2)CC1 (stereo not drawn)	-59.6%
COc1ccccc1N1CCN(CC(O)COCc2cccs2)CC1.Cl (stereo not drawn)	0.795%
CCCCCCOC(=O)C[N+](C)(C)CCOC1CC2CCC1(C)C2(C)C.[Cl-] (stereo not drawn)	-69%
CCc1cc(=O)oc2cc(C)cc(OCC(=O)NCCCn3ccnc3)c12	-7.42%
CN(CCNC(=O)c1ccc(CS(=O)(=O)c2c(Cl)cccc2Cl)o1)CCc1ccccc1	-50.4%
O=C(Nc1cccc(-c2cccc(F)c2)c1)C1CCN(C2CCOCC2)CC1	-67.8%
CN1CCN(c2ccc(S(=O)(=O)N3CCCCC3)cc2NC(=O)Cc2ccc(Cl)cc2)CC1	-50.6%
Oc1ccc(-c2[nH]ncc2-c2ccc(Br)cc2)c(O)c1	6.73%
CC(C)(C)c1ccc(C(=O)NCCc2ccccc2)cc1	6.65%
O=C(c1ccc(Cl)cc1)N1CCN(CCOc2ccccc2)CC1	-12.4%
COc1cccc(CC2(CO)CCCN(Cc3ccccc3-c3ccco3)C2)c1 (stereo not drawn)	-55.6%
CCOc1ccc2nc(NC(=O)Cc3cccs3)sc2c1	6.15%
